According to PubChem BioAssay (NCATS):
“And” between values parts separate entries of the source, which are not always exact repeats. Equal values may be shown once. Inconclusive results are not listed. The source made the active and inactive calls. The call rests on the fitted dose curve; in most records, active means well fitted curve in the direction sought with a large enough effect; inconclusive means small, poorly fitted or top-dose-only effect, or another doubt; inactive means no such curve, though single readings can be large; an effect the other way counts as inactive or inconclusive. Where a SMILES comes first, the peptide text is derived from it.

Experiment: qHTS Assay for Identifying Gametocytocidal Compounds (AID 743244);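 further: on the % scale 0 is the no-effect control and ±100 the full control effect; actives lower the fluorescent signal which means gametocytes are killed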
Settings: P. falciparum 3D7 stage III-V gametocytes, alamarBlue, 72 h; max response: active compounds read low
Method in brief: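 P. falciparum 3D7 stage III–V gametocytes (20,000 cells/well) were exposed to compounds for 72 h at 37 °C, 5% CO2. AlamarBlue was then added for 24 h; decreased resorufin fluorescence (Ex 525/Em 598 nm) indicated loss of viability.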
In the case of `CC(=O)Nc1c(I)c(NC(C)=O)c(I)c(C(=O)O)c1I`, the max response is reported as -5.52% (inactive). For `C[N+](C)(C)CCO`, the max response was 1.6% (inactive) and 15% (inactive). For `CCCC(=O)c1cc(O)c(O)cc1O`, the max response was 30.2% (inactive). In the case of `Cn1cc(S(C)=O)c(=O)c2ccc(F)cc21` (centres undefined), the max response is reported as -4.53% (inactive). For `O=C(Oc1ccccc1)c1cccc(C(=O)Oc2ccccc2)c1`, the max response was -7.52% (inactive). With `Cc1ccccc1N1CCN(CCc2nnc3n2CCCC3)CC1` the max response was -15.7% (inactive). For `CCNC(=O)NCCCOc1cccc(CN2CCCCC2)c1`, the max response was -8.1% (inactive). In the case of `Cc1ccccc1C(=O)N1CC/C(=N\OS(=O)(=O)O)c2ccc(Cl)cc21`, the max response is reported as 0.506% (inactive). For `CC(=O)OCC[N+](C)(C)C`, the max response was 0.348% (inactive). For `CC(=O)Nc1ccn(C2COC(COC(=O)c3ccccc3)O2)c(=O)n1` (centres undefined), the max response was -5.34% (inactive). For `CCCCNc1ccc(C(=O)OCCN(CC)CC)cc1`, the max response was -4.4% (inactive). In the case of `O=C1NC(=O)/C(=C/c2ccc3c(c2)OC(F)(F)O3)S1`, the max response is reported as -20.1% (inactive). For `CC(C)C[C@H](NC(=O)CNC(=O)[C@H](Cc1ccc(O)cc1)NC(=O)[C@H](CO)NC(=O)[C@H](Cc1c[nH]c2ccccc12)NC(=O)[C@H](Cc1cnc[nH]1)NC(=O)[C@@H]1CCC(=O)N1)C(=O)N[C@@H](CCCN=C(N)N)C(=O)N1CCC[C@H]1C(=O)NCC(N)=O` (stereo in doubt), the max response was -1.4% (inactive). For `Cc1ccc(/C=N/n2c(-c3ccccc3)csc2=S)cc1`, the max response was -23% (inactive). With `Nc1nnnn1-c1ccccc1` the max response was 2.05% (inactive). In the case of `CC(C(=O)O)c1ccc(/C=C2\CCCCC2=O)cc1` (centres undefined), the max response is reported as -9.38% (inactive). With `CC(=O)OCC(=O)Nc1cc(C#N)cc(NC(=O)COC(C)=O)c1Cl` the max response was -6.24% (inactive).

Experiment: qHTS assay for measurement of the activity of small molecule inhibitors on Zika virus induced Caspase-3 activity in human iPSC derived neural progenitor cells (hNPCs) (AID 1224857); further: nearly all actives have a fitted effect of over 65% in size; further: potency means the concentration at half of the fitted maximal effect; on activity change, negative = inhibition: % of control where 0% means no effect
Settings: hNPCs ZIKV-induced caspase-3/7, Caspase-Glo luminescence, 6 h; series mostly up to 45.7 µM; activity change, negative = inhibition: at the top concentration
Method in brief: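 hNPCs seeded 350 cells/well, cultured 16–20 h; compounds added 1 h before ZIKV (2 FFU/cell), 37 C 6 h. Caspase-Glo 3/7 luminescence after 30 min RT; % inhibition from induction scaled to uninfected (0%) and infected (100%) wells.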
In the case of `Nc1cc(C(F)(F)F)ccc1S`, the Potency is reported as 14.1 µM (active). In the case of `CC(=O)Nc1c(I)c(NC(C)=O)c(I)c(C(=O)O)c1I`, the “activity change, negative = inhibition” value is reported as 8.55% (inactive). With `CCCC(=O)c1cc(O)c(O)cc1O` the “activity change, negative = inhibition” value was -13.5% [at 92.8 µM] (inactive). For `O=C(c1cc(O)c(O)c(O)c1)c1ccc(O)c(O)c1O`, the “activity change, negative = inhibition” value was -2.91% (inactive). For `CC(C)N(CCC(=O)c1ccc2ccccc2c1)Cc1ccccc1`, the “activity change, negative = inhibition” value was -6.17% (inactive). In the case of `Cn1cc(S(C)=O)c(=O)c2ccc(F)cc21` (centres undefined), the “activity change, negative = inhibition” value is reported as -0.576% (inactive). For `O=C(Oc1ccccc1)c1cccc(C(=O)Oc2ccccc2)c1`, the “activity change, negative = inhibition” value was -184% [at 92.8 µM] (inactive). In the case of `CC(=O)O[C@@H]1CC2C3CCc4cc(OC(=O)c5ccccc5)ccc4C3CCC2(C)[C@H]1OC(C)=O` (some centres undefined), the “activity change, negative = inhibition” value is reported as -26.3% (inactive). With `N#CSCC(=O)O` the “activity change, negative = inhibition” value was -24.7% (inactive). For `Cc1ccccc1N1CCN(CCc2nnc3n2CCCC3)CC1`, the “activity change, negative = inhibition” value was 9.6% (inactive). For `CCCc1ccc(OCC(=O)N2CCN(C(=O)COc3ccc(CCC)cc3OC)CC2)c(OC)c1`, the “activity change, negative = inhibition” value was 31.5% (inactive). In the case of `CCC(=O)O[C@]1(C(=O)COC)[C@@H](C)C[C@H]2[C@@H]3CCC4=CC(=O)C=C[C@]4(C)C3(F)[C@@H](O)C[C@@]21C` (some centres undefined), the “activity change, negative = inhibition” value is reported as -3.57% (inactive). For `CCNC(=O)NCCCOc1cccc(CN2CCCCC2)c1`, the “activity change, negative = inhibition” value was -6.04% (inactive). With `Cc1ccccc1C(=O)N1CC/C(=N\OS(=O)(=O)O)c2ccc(Cl)cc21` the “activity change, negative = inhibition” value was -1.13% (inactive). With `CC(=O)OCC[N+](C)(C)C` the “activity change, negative = inhibition” value was -5.24% (inactive). In the case of `CC(=O)Nc1ccn(C2COC(COC(=O)c3ccccc3)O2)c(=O)n1` (centres undefined), the “activity change, negative = inhibition” value is reported as -3.12% (inactive). In the case of `CCCCNc1ccc(C(=O)OCCN(CC)CC)cc1`, the “activity change, negative = inhibition” value is reported as 7.56% (inactive). In the case of `Cc1onc(-c2ccccc2)c1C(=O)Cl`, the “activity change, negative = inhibition” value is reported as -11.4% (inactive). With `CCCC(=O)OCOC(=O)C1=C(C)NC(C)=C(C(=O)OC)C1c1cccc(Cl)c1Cl` (centres undefined) the “activity change, negative = inhibition” value was -10.5% (inactive). For `CC(C)C(=O)Nc1cccc(C2CN3CCSC3=N2)c1` (centres undefined), the “activity change, negative = inhibition” value was -3.03% (inactive). With `O=C1NC(=O)/C(=C/c2ccc3c(c2)OC(F)(F)O3)S1` the “activity change, negative = inhibition” value was 9.61% (inactive). In the case of `CC(C)C[C@H](NC(=O)CNC(=O)[C@H](Cc1ccc(O)cc1)NC(=O)[C@H](CO)NC(=O)[C@H](Cc1c[nH]c2ccccc12)NC(=O)[C@H](Cc1cnc[nH]1)NC(=O)[C@@H]1CCC(=O)N1)C(=O)N[C@@H](CCCN=C(N)N)C(=O)N1CCC[C@H]1C(=O)NCC(N)=O` (stereo in doubt), the “activity change, negative = inhibition” value is reported as -1.77% (inactive). For `COc1cc2c(cc1OC)C(=O)CC2`, the “activity change, negative = inhibition” value was -5.42% (inactive). For `Clc1ccc2c(c1)Nc1ccccc1S2`, the “activity change, negative = inhibition” value was -3% (inactive). With `Cc1ccc(/C=N/n2c(-c3ccccc3)csc2=S)cc1` the “activity change, negative = inhibition” value was 7.17% (inactive). In the case of `Nc1nnnn1-c1ccccc1`, the “activity change, negative = inhibition” value is reported as -5.09% (inactive). For `CC(=O)N[C@@H](CO)C(=O)N[C@@H](CC(=O)O)C(=O)N[C@@H](CCCCN)C(=O)N1CCC[C@H]1C(=O)O` (Ac-SDKP-OH), the “activity change, negative = inhibition” value was -1.51% (inactive). With `Nc1ccc([N+](=O)[O-])c(C(F)(F)F)c1` the “activity change, negative = inhibition” value was -25.4% (inactive). With `NC(=O)NC1N=C([O][Al])NC1=O` (centres undefined) the “activity change, negative = inhibition” value was 0.393% (inactive). In the case of `COCCc1ccccn1`, the “activity change, negative = inhibition” value is reported as -4.25% (inactive). In the case of `CC(=O)c1cc2ccccc2s1`, the “activity change, negative = inhibition” value is reported as 4.63% (inactive). For `Cc1ccc(-c2ccccc2C#N)cc1`, the “activity change, negative = inhibition” value was 17.6% (inactive). With `COc1ccc(/C(C)=C/C(=O)O)c(OC)c1` the “activity change, negative = inhibition” value was 2.28% (inactive). In the case of `CC(=O)Oc1ccc(C2(c3ccc(OC(C)=O)cc3)Oc3ccccc3NC2=O)cc1`, the “activity change, negative = inhibition” value is reported as -1.35% (inactive).

Experiment: qHTS assay for measurement of the activity of small molecule inhibitors on Zika virus induced Caspase-3 activity in human astrocytoma cells (AID 1224859);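 further: plate controls were ZIKV-infected untreated cells for no effect and uninfected cells for full effect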
Settings: SNB-19 ZIKV-induced caspase-3/7, luminescence, 6 h; series mostly up to 45.7 µM; activity change, negative = inhibition: at the top concentration
Method in brief: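 Luminescence read-out (Caspase-Glo 3/7, 30 min RT) of caspase activity in SNB-19 cells infected 6 h with ZIKV, 2 FFU/cell, after 1 h compound pretreatment; % inhibition from induction normalised to uninfected (0%) and infected (100%) wells.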
For `C[N+](C)(C)CCO`, the “activity change, negative = inhibition” value was -13.3% (inactive). In the case of `CC(C(=O)O)c1ccc(/C=C2\CCCCC2=O)cc1` (centres undefined), the “activity change, negative = inhibition” value is reported as -10.9% (inactive). In the case of `CC(=O)OCC(=O)Nc1cc(C#N)cc(NC(=O)COC(C)=O)c1Cl`, the “activity change, negative = inhibition” value is reported as -24.2% (inactive).
